Among the data in PubChem BioAssay are z-score and composite z-score values, retold here.

Activity calls are given as the source filed them.

Experiment [1] can be described thus: optical density shifts of acrAB sulA E. coli – strain DRC41, OD650, 48 h, E. coli filamentation inducer project, primary screen (AID 1152).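 Also: E. coli MC1000 strain DRC41 lacking acrAB efflux pump and sulA.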 The conditions noted are these: higher = more signal, called active from +8 up or from −8 down.
Experiment [2] is described as follows: probe aLefty1 binding on compound microarray – biochemical, small-molecule microarray, 635/667 nm fluorescence, primary screen (AID 1153).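 Also: score merges spot fluorescence with signal-to-noise ratio from the scanned slide images.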 The conditions noted are these: higher = more signal.
Experiment [3] is described as follows: plasmodial surface anion channel blockers, osmotic lysis – cell-based, P. falciparum Indochina, OD700, 1 h, primary screen (AID 1154). The conditions noted are these: P. falciparum Indochina infected RBC osmotic lysis, higher = more signal, called active from +8 up or from −8 down.
Experiment [4] can be described thus: plasmodial surface anion channel blockers, osmotic lysis – cell-based, P. falciparum Indochina, OD700, 2 h, primary screen (AID 1155).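 Also: lysis reports solute entry through the parasite surface anion channel PSAC.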 The conditions noted are these: P. falciparum Indochina infected erythrocytes, higher = more signal, called active from +8 up or from −8 down.
Experiment [5] in a line: changes in parasitized red cell lysis, either direction – P. falciparum Indochina, OD700, 3 h, PSAC antagonist project, primary screen (AID 1156). The conditions noted are these: P. falciparum-infected erythrocytes, osmotic lysis, higher = more signal, called active from +8 up or from −8 down.
The nature of experiment [6]: plasmodial surface anion channel blockers, osmotic lysis – cell-based, P. falciparum Indochina, OD700, 18 h, primary screen (AID 1157). To be noted: P. falciparum Indochina infected erythrocytes, osmotic lysis OD700, 18 h; higher = more signal, called active from +8 up or from −8 down.
A short description of experiment [7]: S6 kinase pathway phospho-S6 level changes – cell-based, A549, cytoblot, luminescence, serum-stimulated, primary screen (AID 1158).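 Also: serum-stimulated A549 lung adenocarcinoma cells; signal is phosphorylated S6 detected by cytoblot immunostaining with HRP secondary.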 The conditions noted are these: 5 h, higher = more signal.
The target in experiment [8] is NADPH oxidase 2 (Homo sapiens) (UniProt P04839). The experiment is described as follows: compounds shifting NOX2 Amplex Red fluorescence – cell-based, HEK293-NOX2, PMA-stimulated, NOX inhibitor project, primary screen (AID 1159). Also: test concentration not given here. To be noted: 45 min, higher = more signal, called active from +8 up or from −8 down.
Experiment [9] deals with NADPH oxidase 4 (Homo sapiens) (UniProt Q9NPH5). The experiment can be described thus: compounds shifting NOX4 Amplex Red fluorescence – cell-based, HEK293-NOX4, tetracycline-induced, NOX inhibitor project, primary screen (AID 1160). To be noted: HEK293-NOX4, Amplex Red H2O2 fluorescence, 45 min; higher = more signal, called active from +8 up or from −8 down.
For experiment [10], the target named is NADPH oxidase 5 (Homo sapiens) (UniProt Q96PH1). The experiment is described as follows: compounds shifting NOX5 Amplex Red fluorescence – cell-based, HEK293-NOX5, NOX inhibitor project, primary screen (AID 1161). To be noted: HEK293-NOX5, ionomycin, 45 min, higher = more signal.
NADPH oxidase 5 (Homo sapiens), sequence (Q96PH1 whole entry, looked up): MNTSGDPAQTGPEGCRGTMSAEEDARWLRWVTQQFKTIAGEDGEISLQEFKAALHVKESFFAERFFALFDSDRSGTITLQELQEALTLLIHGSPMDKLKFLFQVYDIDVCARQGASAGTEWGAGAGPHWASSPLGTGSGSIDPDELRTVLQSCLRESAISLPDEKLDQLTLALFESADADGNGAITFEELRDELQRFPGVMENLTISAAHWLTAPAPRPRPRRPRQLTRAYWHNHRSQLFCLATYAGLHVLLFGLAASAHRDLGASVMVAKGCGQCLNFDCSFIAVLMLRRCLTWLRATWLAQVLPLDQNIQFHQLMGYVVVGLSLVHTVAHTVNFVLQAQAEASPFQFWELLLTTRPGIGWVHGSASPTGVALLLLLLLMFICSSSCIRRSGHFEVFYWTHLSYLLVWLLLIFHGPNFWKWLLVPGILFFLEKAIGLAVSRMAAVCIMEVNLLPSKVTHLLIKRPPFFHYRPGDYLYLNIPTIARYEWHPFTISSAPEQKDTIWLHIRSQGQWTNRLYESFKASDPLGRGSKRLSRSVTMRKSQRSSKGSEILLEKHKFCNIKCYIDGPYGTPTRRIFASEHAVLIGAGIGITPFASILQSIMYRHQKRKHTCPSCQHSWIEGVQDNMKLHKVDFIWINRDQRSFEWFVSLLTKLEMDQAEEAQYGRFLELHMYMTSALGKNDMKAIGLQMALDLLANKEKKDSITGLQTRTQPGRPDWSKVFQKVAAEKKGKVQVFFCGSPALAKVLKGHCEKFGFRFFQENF

NADPH oxidase 2 (Homo sapiens), sequence (P04839 whole entry, looked up): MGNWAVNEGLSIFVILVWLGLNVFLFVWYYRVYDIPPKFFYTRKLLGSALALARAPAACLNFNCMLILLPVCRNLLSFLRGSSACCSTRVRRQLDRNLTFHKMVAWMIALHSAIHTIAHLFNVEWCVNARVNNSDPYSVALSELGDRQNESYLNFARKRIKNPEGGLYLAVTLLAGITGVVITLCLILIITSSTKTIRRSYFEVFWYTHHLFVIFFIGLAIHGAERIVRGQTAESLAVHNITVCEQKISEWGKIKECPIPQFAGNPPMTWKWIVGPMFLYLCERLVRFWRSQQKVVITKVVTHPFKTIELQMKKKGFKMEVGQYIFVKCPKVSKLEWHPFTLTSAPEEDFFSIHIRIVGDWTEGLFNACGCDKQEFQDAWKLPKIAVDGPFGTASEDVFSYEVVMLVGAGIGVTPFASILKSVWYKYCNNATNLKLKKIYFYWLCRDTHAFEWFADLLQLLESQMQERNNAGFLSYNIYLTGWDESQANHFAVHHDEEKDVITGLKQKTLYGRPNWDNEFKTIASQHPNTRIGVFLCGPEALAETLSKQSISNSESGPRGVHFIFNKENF
NADPH oxidase 4 (Homo sapiens), sequence (Q9NPH5 whole entry, looked up): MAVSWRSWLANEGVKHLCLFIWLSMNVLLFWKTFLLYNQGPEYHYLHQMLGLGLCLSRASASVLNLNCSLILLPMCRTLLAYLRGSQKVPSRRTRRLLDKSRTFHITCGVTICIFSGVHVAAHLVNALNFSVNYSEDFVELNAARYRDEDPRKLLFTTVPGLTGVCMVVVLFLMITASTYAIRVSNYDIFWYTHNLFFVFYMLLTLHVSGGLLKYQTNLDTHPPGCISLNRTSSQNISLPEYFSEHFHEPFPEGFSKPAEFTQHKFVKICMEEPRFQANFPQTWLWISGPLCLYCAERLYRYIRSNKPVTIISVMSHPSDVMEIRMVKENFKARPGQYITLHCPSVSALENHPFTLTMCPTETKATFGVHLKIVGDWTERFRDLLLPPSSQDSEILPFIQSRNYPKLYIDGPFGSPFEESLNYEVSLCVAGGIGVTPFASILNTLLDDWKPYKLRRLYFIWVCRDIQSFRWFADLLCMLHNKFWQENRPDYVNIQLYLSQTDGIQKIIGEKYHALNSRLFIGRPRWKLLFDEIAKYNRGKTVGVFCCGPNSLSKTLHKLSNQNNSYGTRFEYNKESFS

In the case of `CC(=O)NCCCC[C@@H]1NC(=O)[C@@H]2C[C@H](C(=O)NCc3ccc(F)cc3)[C@H](c3ccc(O)cc3)N2C1=O`, the z-score in experiment [1] is 0.921 (inactive); in [3] it was 1.63 (inactive); in experiment [4] it was 0.549 (inactive); in experiment [5] it was -1.64 (inactive); in [6], 0.277 (inactive); in experiment [7] it was -0.0125. Besides, the z-score in [8] is 0.647 (inactive); in experiment [9], 0.059 (inactive); in experiment [10], 1.37. The compound also displayed a composite z-score in [2] of -0.0601.
With `COC(=O)C(CC#Cc1ccc2c(c1)[C@]1(C(=O)N2)[C@H](C(=O)N2CCCCCCC2)[C@H]2C(=O)O[C@H](c3ccccc3)[C@H](c3ccccc3)N2[C@@H]1c1ccccc1OCCO)C(=O)OC`, the z-score in experiment [1] is -0.984 (inactive); in experiment [3], 1.49 (inactive); in [4], 0.918 (inactive); in experiment [5], 0.573 (inactive); in experiment [6] it was 0.417 (inactive); in [7] it was -0.0756. The z-score is 0.445 (inactive) in [8], 0.262 (inactive) in [9] and 1.22 in experiment [10]. In addition, the composite z-score in experiment [2] stood at 3.08.
In the case of `CCCC[C@@H]1C[C@H]1[C@@H](NC(=O)c1ccccc1)c1ccccc1`, the z-score in [1] was -1.39 (inactive); in [3] it was 0.713 (inactive); in [4], 0.803 (inactive); in [5], 0.13 (inactive); in experiment [6], 0.888 (inactive); in experiment [7], -0.943. For the same compound, the z-score in experiment [8] was -0.289 (inactive); in experiment [9], -1.21 (inactive); in experiment [10], 1.98. Moreover, in experiment [2], the composite z-score turned out to be 1.43.
As to `COC(=O)[C@@]1(Cc2ccc(OC)cc2)[C@H]2c3cc(C(=O)N(C)C)n(Cc4ccc(OC)c(OC)c4)c3C[C@H]2CN1C(=O)c1ccccc1`, the z-score is -1.86 (inactive) in experiment [1]; 2.55 (inactive) in [3]; 0.807 (inactive) in experiment [4]; 0.804 (inactive) in [5]; 1.23 (inactive) in experiment [6]; -0.574 in experiment [7]. Further, the z-score is 0.178 (inactive) in experiment [8], 1.13 (inactive) in [9] and 2.18 in [10]. For the same compound, the composite z-score in [2] stood at 1.14.
Take `CS(=O)(=O)CCOC(=O)C1=CC(c2ccc(CO)cc2)=CC(c2cccs2)N(Cc2cccc(OC(F)(F)F)c2)C=C1C(=O)OCCS(C)(=O)=O` (stereo not given): the z-score in [1] is -2.86 (inactive); in [3], 14.8 (active); in [4], 4.37 (inactive); in [5] it was 0.869 (inactive); in experiment [6], 1.95 (inactive); in [7], 0.158. Further, the z-score in experiment [8] was -2.07 (inactive); in experiment [9], -1.09 (inactive); in experiment [10], -2.37. The compound also registered a composite z-score in experiment [2] of 0.0575.
For `COC(=O)[C@@]1(Cc2ccc(OC)cc2)[C@H]2c3cc(C(=O)N4CCCC4)n(CCN4CCOCC4)c3C[C@H]2CN1C(=O)c1ccccc1`, the z-score in experiment [1] was -0.861 (inactive); in experiment [3] it was 0.32 (inactive); in [4], -0.288 (inactive); in experiment [5], 0.366 (inactive); in [6], 0.225 (inactive); in [7] it was -0.286. Also, the figures for the z-score in experiment [8], in experiment [9] and in experiment [10] were 0.99 (inactive), -0.245 (inactive) and -3.66, respectively. This compound also yielded a composite z-score in [2] of 2.2.
For `C=CCC(OC(C)=O)[C@@H]1[C@@H](N(Cc2cc3ccccc3o2)C(=O)c2ccc(C)cc2)c2cc(OCCCO)ccc2N1C(=O)c1ccc(-c2ccccc2)cc1` (stereo not given in full), the z-score in experiment [1] is 1.33 (inactive); in [3] it was 1.8 (inactive); in experiment [4], 0.345 (inactive); in experiment [5] it was -1.06 (inactive); in [6], 0.115 (inactive); in experiment [7] it was 4.08. For the same compound, the z-score in experiment [8] is -1.59 (inactive); in experiment [9], 0.768 (inactive); in experiment [10] it was 2.25. Further, the composite z-score in experiment [2] is -0.519.
`C[C@]1(C(=O)NCC(F)(F)F)c2ccccc2C(=O)N(Cc2cc(F)cc(C(F)(F)F)c2)[C@H]1c1ccc(CO)cc1`: the z-score was -0.436 (inactive) in [1]; 4.43 (inactive) in experiment [3]; -0.263 (inactive) in experiment [4]; 2.21 (inactive) in experiment [5]; -0.682 (inactive) in experiment [6]; 2.24 in [7]. Moreover, the results for the z-score in [8], in experiment [9] and in [10] were -0.779 (inactive), -2.9 (inactive) and -3.61, respectively. In experiment [2], this compound gave a composite z-score of -0.355.
As for `C=CCOC(=O)[C@H]1[C@@H]2C(=O)O[C@@H](c3ccccc3)[C@@H](c3ccccc3)N2[C@@H](c2ccc(OCCOC(=O)[C@@H]3C[C@@H]4C(=O)NCC(=O)N4[C@@H]3c3ccc(O)cc3)cc2)[C@]12C(=O)Nc1ccc(I)cc12`, the z-score was -0.481 (inactive) in experiment [1]; 1.63 (inactive) in experiment [3]; 1.39 (inactive) in experiment [4]; 1.49 (inactive) in [5]; 0.816 (inactive) in experiment [6]; 0.361 in [7]. For the same compound, the z-score is 1.57 (inactive) in experiment [8], 1.28 (inactive) in [9] and 1.61 in experiment [10]. In addition, the composite z-score in experiment [2] worked out at 0.0545.
For the compound `COCCOC(=O)N1C(=O)[C@@]2(c3cc(C#Cc4ccc(OC)cc4)ccc31)[C@H](C(N)=O)[C@H]1C(=O)O[C@H](c3ccccc3)[C@H](c3ccccc3)N1[C@@H]2c1ccc(O)cc1`, the z-score in experiment [1] is 1.52 (inactive); in experiment [3], 0.429 (inactive); in experiment [4], -0.359 (inactive); in experiment [5], -0.939 (inactive); in [6], -1.13 (inactive); in experiment [7], 2.93. Moreover, the z-score in experiment [8] was -0.0615 (inactive); in experiment [9], 0.893 (inactive); in experiment [10], 0.128. Also, the composite z-score in [2] turned out to be 0.649.
As to `O=c1cccc(-c2ccc3ccccc3c2)o1`, the z-score was 0.62 (inactive) in experiment [1]; 25.4 (active) in experiment [3]; 10 (active) in experiment [4]; -1.71 (inactive) in [5]; 1.1 (inactive) in experiment [6]; -0.38 in experiment [7]. Also, the z-score in experiment [8] is -0.415 (inactive); in experiment [9], -4.41 (inactive); in experiment [10], -1.19. In [2], this compound gave a composite z-score of -0.0035.
